The panel holds about 83,000 compounds, 20% with a hit somewhere; the sample as a whole holds those more often.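 Negative percent growth values reflect cell death: -40 means 40% of the cells present at the start died, and -100 means all died.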 Values without a mark were called inactive. Calls of active or inactive are those of the source. The calls were made as follows: active = growth percent below 10; inactive = the rest.
Tests used:
Test in all cases: NCI-60 one-dose screen, 48 h (100 = growth as untreated, 0 = no growth, -100 = all killed)
Conditions in all cases: 10 µM unless noted
HCT-15 colon = tested on: HCT-15 colon
HT29 colon = tested on: HT29 colon
SNB-75 CNS = tested on: SNB-75 CNS
SNB-19 CNS = tested on: SNB-19 CNS
U251 CNS = tested on: U251 CNS
PC-3 prostate = tested on: PC-3 prostate
SK-MEL-5 melanoma = tested on: SK-MEL-5 melanoma
UACC-62 melanoma = tested on: UACC-62 melanoma
LOX IMVI melanoma = tested on: LOX IMVI melanoma
SK-MEL-28 melanoma = tested on: SK-MEL-28 melanoma

SMILES | growth (HCT-15 colon) | growth (HT29 colon) | growth (SNB-75 CNS) | growth (SNB-19 CNS) | growth (U251 CNS) | growth (PC-3 prostate) | growth (SK-MEL-5 melanoma) | growth (UACC-62 melanoma) | growth (LOX IMVI melanoma) | growth (SK-MEL-28 melanoma)
CO/C(=C1/NC(=O)C(Cc2ccc(O)c(Br)c2)N(C)C(=O)C(C)NC(=O)CCC/C=C(\C)CCC(C)OC1=O)c1ccccc1 (stereo not given) | 3.37% (active) | 5.97% (active) | -94.2% (active) | -4.37% (active) | -36.8% (active) | -9.06% (active) | -67.6% (active) | 9.3% (active) | -34.2% (active) | -25.8% (active)
CCCCNC(=O)c1cc(NCc2cc(O)ccc2O)ccc1O | 84.6% | 80.8% | 66.6% | 106% | 98.6% | 74.4% | 98.4% | 93.8% | 91.3% | 105%
Clc1ccc(/C=C/c2nc(Nc3ccc(Cl)cc3)c3ccccc3n2)cc1 | 99% | 112% | 93.6% | 100% | 100% | 99.2% | 96.9% | 93.2% | 97.1% | 117%
O=C(O)c1ccc(CO)o1 | 103% | 106% | 90.7% | 103% | 91.8% | 105% | 107% | 101% | 109% | 103%
O=C(O)CC1Sc2ccccc2NC1=O (stereo not given) | 109% | 129% | 94% | 108% | 103% | 92.1% | 175% | 105% | 96.4% | 126%
C=C(C=O)C1CCC2(C(=O)O)CCC3(C)C(CCC4C5(C)CCC(O)C(C)(C)C5CCC43C)C12 (stereo not given) | -15.1% (active) | 3.49% (active) | 47.1% | 66.3% | 6.78% (active) | 20.4% | -96.9% (active) | -84.2% (active) | -74.1% (active) | -30.8% (active)
Cc1cc(Cc2cc(C)cc(C(C)(C)C)c2O)c(O)c(C(C)(C)C)c1 | 21.4% | 25% | 69.3% | 48% | 32.5% | 33.9% | 48.3% | 47% | 47.5% | 80.3%
O=C1CCC(N2C(=O)c3cccc(NCCCC4CCN(CCNC(=O)c5cc6c(o5)C(=O)c5ccccc5C6=O)CC4)c3C2=O)C(=O)N1 (stereo not given) | -80.8% (active) | 1.94% (active) | -99.2% (active) | -96% (active) | -83.6% (active) | 2.13% (active) | -99.4% (active) | -96.2% (active) | -90.1% (active) | -6.88% (active)
CN(C)c1ccc(C#Cc2c(F)cccc2Cl)cc1 | 78.4% | 73.7% | 75% | 111% | 89.1% | 70.5% | 85.3% | 87.6% | 81.3% | 105%
Cc1c(C(N)=O)sc2nc(C)n(/N=c3\scc(-c4ccccc4)n3Cc3ccccc3)c(=O)c12 | 14.9% | 79.5% | 54.8% | 29.4% | 7.76% (active) | 1.97% (active) | 7.44% (active) | 27.7% | 20.6% | 48.2%
O=C(C[C@@]1(O)C(=O)Nc2c(Cl)ccc(Cl)c21)c1ccc(C2CC2)cc1 | 19.1% | 12.4% | -29.9% (active) | 36.8% | 31.3% | 31.4% | 38.8% | 42.1% | 38.1% | 52.6%
CN(C)CCN1C(=O)c2cccc3c(-c4ccc(-c5nc6c7ccccc7c7ccccc7c6[nH]5)cc4)ccc(c23)C1=O | 102% | 81.1% | 117% | 110% | 95.5% | 87.9% | 101% | 112% | 58% | 114%
CN(C)c1ccc2cc(-c3ccc(Cl)c(Cl)c3)c(N)nc2c1 | 32.1% | 2.59% (active) | 63.3% | 63.6% | 31.1% | 27.6% | -58.8% (active) | 57.2% | 20.6% | 47.4%
CCCN1CCN(c2ccc3nc(-c4ccc5nc(-c6cc(OC)c(OC)c(OC)c6)[nH]c5c4)[nH]c3c2)CC1 | 99.5% | 58% | 43.6% | 69.8% | 66.3% | 70.7% | 41.3% | 35.8% | 67.3% | 57.8%
CC(=O)Nc1ccc(C(=O)/C=C/c2ccccc2)cc1 | 77.3% | 44.6% | 75.9% | 80.5% | 76.3% | 84.3% | 91.5% | 90% | 61.8% | 93.4%
O=[N+]([O-])c1ccccc1C(O)Cc1ccc2ccccc2n1 (stereo not given) | 105% | 112% | 85.8% | 101% | 96.9% | 95.5% | 89.9% | 82.6% | 93% | 92.9%
CCOC(=O)c1nnn(-c2ccccc2)c1C1=CN(C)CCC1 | 99% | 99.1% | 89.8% | 108% | 102% | 96.4% | 105% | 100% | 97.3% | 111%
NC(N)=N/N=C/CO | 106% | 98.4% | 89.9% | 111% | 105% | 91.2% | 102% | 113% | 93.1% | 106%
COC(=O)Nc1nc2ccc(C(=O)C3CC3)cc2[nH]1 | -1.31% (active) | 1.32% (active) | 9.46% (active) | 13.5% | 12.8% | 14.7% | 8.13% (active) | 30.3% | 34.7% | 49%
CCCCCCCC/C=C/CCCCCCCC1=NCC[N+]1(CCO)CCO | 80.6% | 13% | 63.2% | 73.7% | 36.1% | 31.9% | 77.9% | 69.4% | 52% | 96.3%
NC(=O)c1c(NC(=O)c2ccc(C(F)(F)F)cc2Cl)sc2c1CCC(=O)C2 | -35% (active) | 1.16% (active) | -81.9% (active) | 14% | -5.53% (active) | -68.8% (active) | -91.9% (active) | -74.7% (active) | -15.5% (active) | -67.2% (active)
O=C1c2ccccc2C2(c3ccc(O)cc3)c3ccccc3Oc3cccc1c32 (stereo not given) | 25.9% | 7.07% (active) | 42.2% | 35.6% | 15.5% | 21.6% | 16.9% | 30.8% | 28.3% | 51.9%
Clc1ccc(/C=N\N=c2\scc(-c3ccc(Cl)cc3)n2/N=C/c2ccc(Cl)cc2)cc1 | 111% | 76.5% | 91.6% | 90% | 97.6% | 102% | 106% | 98.7% | 109% | 106%
Cc1ccc(S(=O)(=O)NN/C(N)=N\S(=O)(=O)c2cc(C)c(Cl)cc2SCc2ccccc2)cc1 | 109% | 107% | 68.3% | 86.9% | 83.9% | 71.6% | 104% | 84.3% | 92% | 94.3%
CS(=O)(=O)c1ccc(N/N=C/c2c(-c3ccc(S(C)(=O)=O)cc3)[nH]c3ccc(F)cc23)cc1 | 62.7% | 21.8% | 38.8% | 26.1% | 11.2% | 33.9% | -35.4% (active) | 25.7% | 3.68% (active) | 14.7%
COc1ccc(/C(C)=C(\c2ccc(Cl)cc2)c2ccc(OCCN(C)C)cc2)cc1F | 16.4% | 8.32% (active) | 75.4% | 80% | 46% | 51.2% | 55% | 42.3% | -44.6% (active) | 30.9%
Cc1ccc(S(=O)(=O)N(CC[C@@H]2C[C@H]2c2cc3ccccc3o2)C(=O)NC2CCCCC2)cc1 | 92.3% | 90.8% | 102% | 99.8% | 100% | 95.6% | 101% | 78.4% | 90.5% | 95.7%

Source: PubChem BioAssay (NCI)
